# Reference: publication PMC4336329 (PLoS ONE, 2015)
# The campaign covered roughly 310,000 compounds. About 2,200 (0.71%) showed an effect of 50% or more. Effects have a minus sign here. This excerpt belongs to a sample that is enriched for strong results.
# Target: human ether-à-go-go-related gene (hERG) potassium channel (human, UniProt Q12809)
# Assay: primary screen, population patch clamp on CHO cells stably expressing hERG; higher = less effect of the substance
# Description: Briefly, Chinese hamster ovary (CHO) cells stably expressing the hERG channel were dislodged from tissue culture flasks and dispensed into PPC plates. […] During the recording, background leak currents were estimated by a 100 ms step to -80 mV from an initial holding potential of -70 mV and subtracted from the subsequent current measurement. The campaign was conducted in two phases using slight differences in recording protocol. In the first phase, the initial voltage pulse used a 100 ms step to -30 mV from a holding potential of -70 mV, a 2 s conditioning step to +25 mV, and a 2 s test step to -30 mV. During the second phase of the screen, the potential during the conditioning step was raised to +45 mV. In both phases of the campaign, a secondary voltage pulse was applied using the same parameters as the second phase initial pulse. The initial and secondary pulses were applied in the absence of compound, and upon application of 1 μM and 10 μM test concentrations. Small molecule effects on hERG current density were quantified by […].
# human ether-à-go-go-related gene (hERG) potassium channel, sequence (Q12809 whole entry, looked up): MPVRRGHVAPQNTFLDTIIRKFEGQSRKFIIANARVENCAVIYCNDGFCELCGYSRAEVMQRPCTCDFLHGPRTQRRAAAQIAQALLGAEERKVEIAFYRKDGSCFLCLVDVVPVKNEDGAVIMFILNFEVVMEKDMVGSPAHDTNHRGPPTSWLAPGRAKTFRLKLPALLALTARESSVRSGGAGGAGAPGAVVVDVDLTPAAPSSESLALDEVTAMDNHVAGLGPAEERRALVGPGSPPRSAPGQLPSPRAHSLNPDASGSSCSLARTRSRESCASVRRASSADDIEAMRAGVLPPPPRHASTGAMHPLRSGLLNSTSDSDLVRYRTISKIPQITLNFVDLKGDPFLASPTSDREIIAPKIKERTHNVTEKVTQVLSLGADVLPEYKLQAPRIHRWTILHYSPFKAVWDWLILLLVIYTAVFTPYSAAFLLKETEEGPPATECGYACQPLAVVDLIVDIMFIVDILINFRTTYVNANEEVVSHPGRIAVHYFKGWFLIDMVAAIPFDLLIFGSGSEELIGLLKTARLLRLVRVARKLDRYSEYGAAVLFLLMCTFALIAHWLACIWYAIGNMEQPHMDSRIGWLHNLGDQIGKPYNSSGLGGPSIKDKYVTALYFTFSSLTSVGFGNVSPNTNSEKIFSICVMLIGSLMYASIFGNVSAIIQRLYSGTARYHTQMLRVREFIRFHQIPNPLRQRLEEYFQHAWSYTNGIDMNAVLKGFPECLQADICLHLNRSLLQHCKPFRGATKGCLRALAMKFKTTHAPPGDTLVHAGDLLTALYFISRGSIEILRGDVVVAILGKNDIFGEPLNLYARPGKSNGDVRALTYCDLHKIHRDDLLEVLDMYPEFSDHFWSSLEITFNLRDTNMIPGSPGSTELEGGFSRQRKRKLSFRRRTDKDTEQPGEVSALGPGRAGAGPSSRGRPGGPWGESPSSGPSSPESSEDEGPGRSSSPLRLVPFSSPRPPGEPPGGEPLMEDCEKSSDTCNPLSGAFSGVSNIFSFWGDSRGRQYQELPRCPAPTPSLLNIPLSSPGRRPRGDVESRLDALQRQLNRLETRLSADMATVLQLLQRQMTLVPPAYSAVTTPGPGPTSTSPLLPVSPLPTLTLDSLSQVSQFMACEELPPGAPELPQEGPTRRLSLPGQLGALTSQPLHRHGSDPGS
row,Compound,"hERG current change (%, negative = inhibition) at 1uM [%]"
1,Cc1ccccc1OCC(O)CN1CCN(C)CC1.Cl (centres unmarked),5.66
2,C=CCN1C(=O)NC(=O)C(CCc2ccncc2)(CCc2ccncc2)C1=O,-12.3
3,CCCCCOc1ccc(C(C)(O)C(CN2CCOCC2)c2ccccc2)cc1 (centres unmarked),-3.26
4,COC(=O)c1cc2sccc2n1CC(=O)Nc1ccc(OC)c(OC)c1OC,9.49
5,Cc1ccc(S(=O)(=O)c2cc3c(=O)n4ccccc4nc3n(CC3CCCO3)c2=N)cc1C (centres unmarked),9.33
6,O=C(CSc1nnc(-c2ccc(O)cc2)o1)Nc1cccc(O)c1,17.7
7,CCOC(=O)N1CCN(c2ccnc3cc(Cl)ccc23)CC1,-36.7
8,CC1CCCN(CC(O)COc2ccc(Cl)cc2)C1.Cl (centres unmarked),-32.2
9,Cc1cc(CNC(=O)CC2C(=O)NCCN2CC(C)(C)C)nn1C (centres unmarked),10.4
10,Cc1nnc(NCc2n[nH]c(=O)c3ccccc23)c2ccccc12,9.65
11,COc1ccc(CN2CCN(CC3CC3)CC2CCO)c(C)c1C (centres unmarked),13.2
12,CC(C)C(OC(=O)c1cccs1)C(=O)NCc1ccco1 (centres unmarked),12.2
13,CCOc1ccccc1N1CCN(C(=O)c2cccc(S(=O)(=O)N3CCOCC3)c2)CC1,10.8
14,CCOc1ccc2oc(C(=O)NCc3ccccc3CN3CCCC3)c(C)c2c1,-12.2
15,O=C(NCCN1CCN(S(=O)(=O)c2ccccc2)CC1)C(=O)Nc1ccc(F)cc1,8.68
16,CC1CCN(S(=O)(=O)c2ccc3c(c2)c(=O)c(C(=O)NC2CCCC2)cn3C)CC1,9.59
17,CC(C)CNS(=O)(=O)c1ccc(CCC(=O)N2CCN(c3ccccc3)CC2)cc1,-61.5
18,CCC(Oc1ccc2c(c1)C(=O)CC(C)(C)O2)C(=O)NCCN1CCCCCC1.O=C(O)C(=O)O (centres unmarked),-9.15
19,CCOC(=O)c1c2n(c3c(NCc4ccccc4)ncnc13)CCCC2,-70.3
20,CC1CCCCC1NC(=O)Cn1cccc1C(=O)c1ccccc1 (centres unmarked),14
21,Cc1ccc(-c2csc(NC(=O)C3CSC4(C)CCC(=O)N34)n2)cc1 (centres unmarked),11.6
22,Cc1ccc(CNS(=O)(=O)c2ccc3c(c2)C(C)(C)C(=O)N3C)cc1,7.06
23,O=C(NCc1ccc(F)cc1)C(=O)NCC1OCCN1C(=O)c1cccs1 (centres unmarked),3.51

row,Compound,"hERG current change (%, negative = inhibition) at 1uM [%]"
1,Cl.c1ccc2c(Nc3ccc4c(c3)OCCO4)c3c(nc2c1)CCC3,-13.9
2,CCC(=O)N1CCN(CCN=CC2=C(O)CC(c3cccs3)CC2=O)CC1 (centres unmarked),9.17
3,COc1ccc(NC(=O)CN2CCN(CC(=O)Nc3ccc(F)cc3)CC2)c(OC)c1,-83.3
4,CCOc1ccc(-c2c(C)n(-c3ccc(OCC)cc3)c3[n+]2CCCCC3)cc1.[O-][Cl+3]([O-])([O-])[O-],-50.8
5,CN(C)Cc1ccc(-c2nc3cccc4c3n2CCNC4=O)cc1,-0.249
6,O=C(Nc1ccc(N2CCN(C(=O)c3cccs3)CC2)cc1)c1ccco1,17.4
7,COc1ccc(CN2CCC(C(=O)c3ccc(Cl)cc3)CC2)cc1,-80.9
8,Nc1nc(CN2CCc3ccccc3C2)nc(Nc2ccccc2)n1,-10.8
9,N#Cc1c(N2CCCC(O)C2)nc(N)c2c(N)nc3c(c12)CC(=O)N3C12CC3CC(CC(C3)C1)C2 (centres unmarked),8.76
10,Fc1cccc(CN2CCN(Cc3nc(CCc4ccccc4)no3)CC2)c1,3.49
11,CCCCn1c(O)c(C(=O)/C=C/c2ccc3c(c2)OCO3)c(=O)[nH]c1=O,11.9
12,Cc1c(Cl)ccc(S(=O)(=O)NCCCn2ccnc2)c1Cl,12.2
13,Cc1cccn2c(=O)c3cc(C(=O)NCc4ccco4)c(=N)n(CCOCCO)c3nc12,-63.3
14,COc1ccc(S(N)(=O)=O)cc1C(=O)NCCCN1CCN(c2ccccc2OC)CC1.CS(=O)(=O)O,4.07
15,COc1ccc(C(=O)N/C(=C/c2ccc(Cl)cc2)C(=O)NCc2ccncc2)cc1,-38.4
16,O=C1c2ccccc2C(=O)c2c1cccc2N1CCN(CCO)CC1,-64.7
17,O=c1c(C=NCCCO)c(-c2ccccc2)[nH]n1-c1nc2ccccc2s1,-2.36
18,N/C(Cc1ccc([N+](=O)[O-])cc1)=N\OC(=O)c1ccc([N+](=O)[O-])cc1,-56.7
19,COc1ccc(CCC(=O)Nc2ccc(Cn3ccnc3)cc2)cc1,10.4
20,Cn1c(SCC(=O)N/N=C/C=C\c2ccco2)nc2ccccc21,-13.7
21,Cc1ccc(C)c(NC(=O)COC(=O)CNC(=O)c2ccccc2Cl)c1,9.98
22,CN(C)CC(C)(C)CNC(C(=O)Nc1ccc(Cl)cc1C(F)(F)F)c1ccccc1 (centres unmarked),-72.3
23,CN(Cc1nc2ccccc2c(=O)[nH]1)C(=O)c1cccc(S(=O)(=O)N2CCCCCC2)c1,4.23

row,Compound,"hERG current change (%, negative = inhibition) at 1uM [%]"
1,O=C(CN1CCN(CC(=O)Nc2ccccc2Cl)CC1)Nc1ccc(F)c(F)c1,-74
2,CCCCN1C(=N)C(CC)(CC)C(=O)NC1=O.Cl,27.4
3,CSCC[C@H](NC(=O)c1ccc(Cl)c(S(=O)(=O)N2CCCC2)c1)c1nc2ccccc2[nH]1,-1.71
4,COc1ccc(C(=O)/C=C/c2cn(CN3CCN(C)CC3)c3ccccc23)cc1,-3.29
5,CCN(CC)CCN(Cc1cc2ccc(C)cc2[nH]c1=O)C(=O)Nc1ccc(Cl)cc1,-78.4
6,Cc1ccc(C(=O)N/C(=C\c2ccc(Cl)cc2)C(=O)NCCCN2CCOCC2)cc1,-78.6
7,CCCCCCn1c(SCCN2CCOCC2)nc2c1c(=O)[nH]c(=O)n2C,-64.1
8,CCc1ccc2[nH]c(=O)c(CN(CCN3CCCC3)C(=O)NC3CCCCC3)cc2c1,-8.52
9,CN1CCN(CCCC(=O)c2ccc(F)cc2)CC1.Cl,-1.2
10,Cc1ccc(S(=O)(=O)N2CCN(Cc3ccccc3)CC2)cc1,10
11,O=c1c2c3c(sc2n(CCN2CCOCC2)c(=O)n1Cc1ccco1)CCCCC3,-9.12
12,CC1CN(CC(=O)NCc2ccccc2)CC(C)O1 (centres unmarked),19.2
13,COc1c2c(cc3oc(=O)c4c5ccc(O)cc5oc4c13)OC(C)(C)CC2,17.1
14,O=C(Nc1ccccc1N1CCCCC1)c1cccc([N+](=O)[O-])c1,9.68
15,COc1ccc(C(=O)NC2CC2)cc1OC1CCN(C/C=C/c2ccccc2)CC1,-84.3
16,CCOC(=O)N1CCN(C(=O)C2CCCN(c3nc4ccc(OCC)cc4s3)C2)CC1 (centres unmarked),-3.97
17,c1ccc(CNCc2ccc3c(c2)OCO3)nc1,11
18,O=C(COc1ccccc1)N1CCN(C(=O)c2ccc([N+](=O)[O-])cc2)CC1,-19
19,CCOc1ccc(CCNC(=O)c2ccc(=O)[nH]c2)cc1OCC,4.91
20,CC(C)N1CCN(Cc2cccn2-c2ccccn2)CC1CCO (centres unmarked),-16
21,COc1ccc(C2c3ccc4ccccc4c3Oc3ncn(CCN(C)C)c(=N)c32)cc1 (centres unmarked),-40.1
22,COc1cc(CNCCc2ccc(S(N)(=O)=O)cc2)ccc1OCc1ccc(Cl)cc1.Cl,-1.77
23,COc1cc(OC)cc(C(=O)N2CCC(C(=O)Nc3ccc4c(c3)OCCO4)CC2)c1,12.5

row,Compound,"hERG current change (%, negative = inhibition) at 1uM [%]"
1,COc1ccc(C(=O)Nc2nc(N3C(=O)c4ccccc4C3=O)n(-c3ccccc3)n2)cc1,3.14
2,O=C(C1CCCN(S(=O)(=O)c2cccc3cccnc23)C1)N1CCN(c2ccc(F)cc2)CC1 (centres unmarked),-50.1
3,COc1ccccc1NC(=O)c1ccc(COc2ccccc2Br)o1,13.8
4,CCOC(=O)C1=C(OCc2ccc(Cl)cc2)C2C=C(C)C=CC2N=C1 (centres unmarked),-18.1
5,Cc1nn(C/C(C#N)=N\O)c(C)[n+]1N.[Cl-],11.8
6,Fc1ccc(CNCCc2ccc3c(c2)OCO3)cc1,13.8
7,CN1CCN(S(=O)(=O)c2cccc(C(=O)Oc3cccc(C#N)c3)c2)CC1,11.8
8,O=C1N(C2CCCC2)C[C@@H]2C[C@@H](c3cccn3-c3ccccn3)N3CCC[C@@]123,-28.9
9,Cc1ccc(C(=O)N2CCN(CCNC(=O)C(=O)NC(C)C)CC2)cc1,7.95
10,CS(=O)(=O)N1CCN(c2ccnc3cc(Cl)ccc23)CC1,-81.3
11,CCOC(=O)C1(Cc2ccccc2)CCN(Cc2ccc(C)s2)CC1,-2.06
12,Cc1ccc(C(O)CN2C3=NCCN3c3ccccc32)cc1.Cl (centres unmarked),-40.9
13,O=C(c1ccc(OC2CCN(C/C=C/c3ccccc3)CC2)cc1)N1CCCC1,-27.1
14,CC(=O)c1cccc(Nc2cc(C)nc3ccc(C)cc23)c1.Cl,-13.7
15,Cc1ccc(-c2nn3nnnc3c3ccccc23)cc1,12.9
16,Cc1cc(Cl)c(OCCCNC2CCCC2)c(Br)c1.O=C(O)C(=O)O,-6.84
17,CCc1ccc(NC(=S)N(CCN2CCCCC2)Cc2ccco2)cc1,-34.7
18,CCCCCn1c(=NC(C)=O)c(C#N)cc2c(=O)n3ccccc3nc21,0.0455
19,CNC(=S)Nc1cc(C(F)(F)F)ccc1Cl,-4.86
20,O=C(NC1CC1)c1ccc(S(=O)(=O)NC2CCCCCC2)cc1,2.1
